From PubChem BioAssay (NCI) come the findings set out here.

Test systems include NCI-H23 lung; NCI-H226 lung; NCI-H322M lung; HOP-62 NSCLC; NCI-H460 lung; HOP-92 NSCLC; NCI-H522 lung; A549/ATCC NSCLC; 786-0 renal; COLO 205 colon; DU-145 prostate; K-562 leukemia; MALME-3M melanoma; MDA-MB-231 breast; RXF 393 renal; SF-268 CNS; SF-295 CNS; SF-539 CNS; UACC-257 melanoma; M14 melanoma.
What all share (assay): NCI-60 one-dose screen, 48 h (100 = growth as untreated, 0 = no growth, -100 = all killed)
What all share (details): 10 µM unless noted

Each structure is given as a SMILES string. Compounds without any hit were thinned out: in the full panel of roughly 83,000, 20% have a hit.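 Cell lines were cultured in 96-well plates, exposed to a single compound concentration, and assessed for percent growth 48 hours later.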 Values without a mark were called inactive. Active and inactive are the calls of the source. The calls were made as follows: active = growth percent below 10; inactive = the rest.

For the compound `CCN1CCN(Cc2ccc(NC(=O)Nc3cccc(-n4ccc5c(NC(=O)c6ccccc6)nccc54)c3)cc2C(F)(F)F)CC1`, the growth with NCI-H23 lung was 92.4%; in the assay on NCI-H226 lung, 99.5%; with NCI-H322M lung, 101%; in the assay on HOP-62 NSCLC, 72.6%; in the assay with NCI-H460 lung it was 96.3%; with HOP-92 NSCLC, 60.5%. The growth in the assay with NCI-H522 lung is 45.6%; in the assay with A549/ATCC NSCLC, 86.9%; with 786-0 renal, 108%; in the assay with COLO 205 colon, 65.7%; with DU-145 prostate it was 88.8%; in the assay on K-562 leukemia it was 49.3%. Also, the growth in the assay with MALME-3M melanoma was 64%; in the assay with MDA-MB-231 breast, 82%; in the assay with RXF 393 renal it was 79.5%; in the assay on SF-268 CNS it was 85.3%; in the assay with SF-295 CNS it was 55.7%; in the assay with SF-539 CNS, 81.1%. Moreover, the values for the growth in the assay on UACC-257 melanoma and with M14 melanoma were 73.9% and 76%, respectively.
As to `COC1OCC(OS(=O)(=O)c2ccc(C)cc2)C(OC(=O)c2ccccc2)C1OC(=O)c1ccccc1` (stereo not given), the growth in the assay on NCI-H23 lung is 68.4%; in the assay with NCI-H226 lung, 68.4%; with NCI-H322M lung, 76.6%; with HOP-62 NSCLC it was 42.2%; with NCI-H460 lung it was 17.4%; with HOP-92 NSCLC, 62.2%. Moreover, the growth in the assay with NCI-H522 lung was 19%; in the assay on A549/ATCC NSCLC, 48.7%; in the assay with 786-0 renal, 42.1%; in the assay on COLO 205 colon, 36.4%; in the assay with DU-145 prostate, 66.6%; in the assay on K-562 leukemia it was 37.8%. Besides, the growth with MALME-3M melanoma is 37.3%; with MDA-MB-231 breast, 57.2%; in the assay on RXF 393 renal, 49.6%; with SF-268 CNS, 62.4%; in the assay on SF-295 CNS, 30%; in the assay on SF-539 CNS it was 39.2%. The growth in the assay with UACC-257 melanoma was 71%; in the assay with M14 melanoma, 34.3%.
In the case of `CC/C(=C(\CC)c1ccc(OCCN(CC)CC)cc1)c1ccc(OCCN(CC)CC)cc1`, the growth in the assay with NCI-H23 lung is 40.7%; with NCI-H226 lung, 62.7%; in the assay with NCI-H322M lung it was 60.7%; with HOP-62 NSCLC it was 36.9%; with NCI-H460 lung it was 31.8%; in the assay with HOP-92 NSCLC it was -10.2% (active). Further, the growth with NCI-H522 lung was 16.2%; with A549/ATCC NSCLC it was 37.1%; with 786-0 renal it was 22%; with COLO 205 colon it was 4.87% (active); with DU-145 prostate, 73.9%; in the assay with K-562 leukemia, 12.7%. Also, the growth was -42.8% (active) in the assay on MALME-3M melanoma; 5.07% (active) in the assay on MDA-MB-231 breast; -4.27% (active) with RXF 393 renal; 55.2% in the assay on SF-268 CNS; -13.9% (active) with SF-295 CNS; -35% (active) in the assay on SF-539 CNS. Further, the growth is -51.8% (active) in the assay with UACC-257 melanoma and -0.0375% (active) in the assay on M14 melanoma.
On to `CC12CCC3C(CCC4CC(O)CCC43C)C1C/C(=C/O)C(=O)O2` (stereo not given), for which the growth in the assay on NCI-H23 lung was 98.7%; in the assay with NCI-H226 lung, 96.6%; in the assay on NCI-H322M lung, 107%; in the assay with HOP-62 NSCLC, 99.1%; in the assay with NCI-H460 lung it was 110%; in the assay with HOP-92 NSCLC, 99.6%. The growth in the assay with NCI-H522 lung is 84.2%; in the assay on A549/ATCC NSCLC it was 100%; in the assay with 786-0 renal it was 111%; in the assay on COLO 205 colon, 105%; in the assay with DU-145 prostate it was 108%; with K-562 leukemia it was 102%. Also, the growth is 134% with MALME-3M melanoma; 106% with MDA-MB-231 breast; 99.8% in the assay with RXF 393 renal; 101% with SF-268 CNS; 105% with SF-295 CNS; 113% with SF-539 CNS. In addition, the growth was 92.6% in the assay on UACC-257 melanoma and 105% in the assay with M14 melanoma.
As for `CN(C)CC/C=C1\c2ccccc2Sc2ccc(Cl)cc21`, the growth in the assay with NCI-H23 lung was 80%; with NCI-H226 lung it was 102%; in the assay with NCI-H322M lung, 72.1%; in the assay with HOP-62 NSCLC, 75.6%; with NCI-H460 lung, 77.2%; with HOP-92 NSCLC it was 36.7%. Also, the growth in the assay with NCI-H522 lung was 67.5%; in the assay with A549/ATCC NSCLC, 74.9%; in the assay on 786-0 renal, 58.2%; in the assay with COLO 205 colon, -40.1% (active); in the assay with DU-145 prostate, 90.9%; in the assay with K-562 leukemia, 16.4%. In addition, the growth was 69.8% in the assay with MALME-3M melanoma; 69% in the assay on MDA-MB-231 breast; 41.2% in the assay on RXF 393 renal; 68.8% with SF-268 CNS; 75.4% with SF-295 CNS; 92.3% in the assay with SF-539 CNS. The growth in the assay with UACC-257 melanoma is -54.4% (active); with M14 melanoma, -57.5% (active).
On to `COc1cc2c(cc1OCCCCC(=O)Nc1ccc(-c3nc4ccccc4s3)cc1)N=C[C@@H]1CCCN1C2=O`, for which the growth was -11.4% (active) with NCI-H23 lung; -43.7% (active) with NCI-H226 lung; -0.382% (active) in the assay with NCI-H322M lung; -2.65% (active) in the assay with HOP-62 NSCLC; -19.5% (active) in the assay with NCI-H460 lung; -53% (active) in the assay on HOP-92 NSCLC. Also, the growth in the assay on NCI-H522 lung was -54% (active); in the assay on A549/ATCC NSCLC, -42.2% (active); with 786-0 renal, -6.44% (active); in the assay on COLO 205 colon, -60.5% (active); in the assay on DU-145 prostate it was 3.12% (active); in the assay with K-562 leukemia, -17.6% (active). The growth in the assay with MALME-3M melanoma was -80.2% (active); in the assay on MDA-MB-231 breast, 14.7%; in the assay with RXF 393 renal, -83% (active); in the assay with SF-268 CNS it was 7.56% (active); in the assay on SF-295 CNS, 18.3%; in the assay on SF-539 CNS, -46.6% (active). Also, the growth in the assay on UACC-257 melanoma was -47.1% (active); in the assay on M14 melanoma it was -59.3% (active).
Consider `O=c1c2ccccc2sc2c(NCCCNCCO)nc3ccccc3c12`, for which the growth is 50% with NCI-H23 lung; 44.4% with NCI-H226 lung; 65.8% in the assay with NCI-H322M lung; 36.5% with HOP-62 NSCLC; -33.5% (active) in the assay with NCI-H460 lung; -1.63% (active) in the assay with HOP-92 NSCLC. For the same compound, the growth in the assay on NCI-H522 lung is 20.9%; with A549/ATCC NSCLC, 25.9%; with 786-0 renal, 41.3%; in the assay with COLO 205 colon, -78.9% (active); in the assay with DU-145 prostate, 16.5%; with K-562 leukemia it was -39.5% (active). Further, the growth in the assay with MALME-3M melanoma is -55.3% (active); in the assay with MDA-MB-231 breast it was -10.6% (active); in the assay with RXF 393 renal it was 14.2%; with SF-268 CNS, 37.5%; in the assay with SF-295 CNS it was -3.85% (active); with SF-539 CNS it was 54.7%. Moreover, the growth in the assay with UACC-257 melanoma was 64%; in the assay on M14 melanoma, -61.8% (active).
For `Nc1ncc(-c2ccc3ncnc(Nc4ccc(F)c(Cl)c4)c3c2)cn1`, the growth in the assay on NCI-H23 lung is 56.2%; in the assay on NCI-H226 lung it was 55.5%; in the assay on NCI-H322M lung, 33%; in the assay on HOP-62 NSCLC, 57.5%; in the assay with NCI-H460 lung, 11.9%; in the assay on HOP-92 NSCLC, 31.9%. Further, the growth in the assay with NCI-H522 lung was 42.9%; in the assay with A549/ATCC NSCLC, 34.6%; with 786-0 renal, 6.18% (active); with COLO 205 colon, 32.3%; in the assay with DU-145 prostate, 43.3%; in the assay with K-562 leukemia it was 55.5%. The growth in the assay on MALME-3M melanoma was 36.3%; with MDA-MB-231 breast it was 54.4%; in the assay with RXF 393 renal it was 32.9%; in the assay with SF-268 CNS it was 54.9%; with SF-295 CNS, 16.2%; in the assay on SF-539 CNS, 55.4%. Moreover, the growth in the assay on UACC-257 melanoma is 101%; with M14 melanoma, 87.5%.
